Screening results as filed in PubChem.
An excerpt weighted towards active compounds, which were near 4.7% of everything screened.
D1 potentiator: potentiators of human D1 dopamine receptor; HEK293 TREx D1 cells, calcium flux, dopamine EC20 potentiation; potentiation, % at 10 µM; 360,000 compounds, 0.036% hits; AID 504651; in the data active = potentiation above about 30%; also: 0% is about no effect
TRHR ag: activates the human TRH receptor; activation, % at 2 µM; TRHR cells, calcium flux fluo-8, FDSS agonist mode; 360,000 compounds, 0.18% hits; P34981; AID 493084; also: 0% is about no effect
Target sequence (P34981 whole entry, looked up): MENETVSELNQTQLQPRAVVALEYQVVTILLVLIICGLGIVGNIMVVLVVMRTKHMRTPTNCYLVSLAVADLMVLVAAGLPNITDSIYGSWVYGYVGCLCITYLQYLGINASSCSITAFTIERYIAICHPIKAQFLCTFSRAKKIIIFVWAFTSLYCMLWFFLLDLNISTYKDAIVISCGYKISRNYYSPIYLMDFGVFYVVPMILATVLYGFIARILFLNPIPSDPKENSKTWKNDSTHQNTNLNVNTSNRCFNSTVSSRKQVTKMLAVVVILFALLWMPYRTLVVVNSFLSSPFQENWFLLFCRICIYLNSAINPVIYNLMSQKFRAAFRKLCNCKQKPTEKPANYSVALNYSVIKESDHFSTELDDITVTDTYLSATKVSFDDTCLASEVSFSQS
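Agonist-mode FDSS calcium read (Ex 480/Em 530, 1 s cycles) in 1536-well TRHR cells with fluo-8 dye, after 10-cycle baseline and 23 nL compound addition; TRH at EC20 (10 nM final) added afterwards for the enhancer phase.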
D1 agonist: activates the human D1 dopamine receptor. P21728. HEK293 T-REx D1 cells, calcium flux, agonist mode. activation, % at 2 µM. 360,000 compounds, 1% hits. AID 504660; also: 0% is about no effect
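Tetracycline-induced HEK293 TREx D1 cells, force-coupled to calcium signalling, were dye-loaded with a no-wash calcium kit. Compound was pin-added after a 10 s baseline. Fluorescence was read kinetically at 1 cycle/s for 180 s, with calcium rises flagged as agonism.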
D1 antagonist: antagonists of human D1 dopamine receptor. activity change, negative = inhibition, % at 10 µM. 360,000 compounds, 3.2% hits. P21728. HEK293 TREx D1 cells, calcium flux, dopamine EC80; stronger effect = lower value. AID 504652; in the data active = activity change below about -30%; also: % is scaled to controls: 0 for no effect and ±100 for the full control effect
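Calcium flux readout: force-coupled, inducible Hek293 Trex D1 line, cells induced overnight at 30 C with tetracycline, dye-loaded 30–90 min at RT. Antagonism scored against EC80 dopamine challenge given 180 s after compound.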
TRHR PAM: TRH receptor (human) allosteric enhancement; P34981; TRHR cells, fluo-8 calcium fluorescence, EC20 TRH enhancement; enhancement, % at 2 µM; 360,000 compounds, 0.66% hits; in the data active = enhancement above about 30%; also: 0% is about no effect
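TRHR-expressing cells loaded with fluo-8 calcium dye were read kinetically (ex 480/em 530) during compound addition, then stimulated with an EC20 of TRH (10 nM final). Enhancement of the Gq-mediated intracellular calcium response was scored.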
* hit, by the source's call; x = no result shown. Rule as the data show it, unless noted: active = activation above about 30%; inactive = the rest.

SMILES	D1 potentiator	TRHR ag	D1 agonist	D1 antagonist	TRHR PAM
CCc1ccc2c(Cl)c(C(=O)N/N=C/c3c[nH]c4ccccc34)sc2c1	-5	2	2	-22	8
Nc1nc(CN2CCN(c3ccccc3F)CC2)nc(Nc2ccccc2)n1	1	0	1	-3	0
S=C(NCCC(c1ccccc1)c1ccccc1)Nc1cccc(Cl)c1	-4	0	3	-49*	-2
COc1cccc(CNC(=O)Cc2ccc(NC(=O)N3CCSc4ncccc43)cc2)c1OC	-2	0	1	-7	1
CN(Cc1ccccc1)CC(O)COc1ccc(CNCc2ccc(Cl)s2)cc1 (stereo not given)	-5	9	54*	-41*	-3
O=C(COc1cccc(Cl)c1)Nc1ccc(N2CCOCC2)cc1	-10	0	1	-37*	7
COc1ccc2cc3cc(C(=O)Nc4ccccc4N4CCN(C)CC4)oc3nc2c1	-10	0	3	-41*	-4
Cc1ccc2nc(-c3ccc(NC(=S)NC4CC(C)(C)NC(C)(C)C4)cc3)sc2c1	-3	0	41*	-3	1
Cc1ccc(C)c(OCC(O)CN2CCC(Cc3ccccc3)CC2)c1 (stereo not given)	-18	2	47*	-78*	-4
CCOc1ccccc1NC(=O)Cn1c(=O)nc(-c2ccccc2F)c2cc(Cl)ccc21	2	0	-3	-43*	0
CCCOc1cc(NCc2ccccc2)c2ncn(C(C)C)c2c1	15	0	33*	43	6
CN1/C(=C\C=C2/SC(=S)N(CC(=O)O)C2=O)C(C)(C)c2ccccc21	-10	112*	182*	-26	-21
O=C(N/N=C/c1ccccc1F)c1cccc2ccccc12	-6	-1	0	1	-4
COc1cc2c(cc1OC)C(c1cccs1)N(C(=O)C(C)C)CC2 (stereo not given)	-11	-1	-1	-78*	-4
COc1ccccc1OCC(=O)Nc1ccc(S(=O)(=O)N2CCOCC2)cc1	-1	0	0	-1	-3
Cc1ccc(NC(=O)c2cc(S(=O)(=O)N3CCCc4ccccc43)ccc2F)cc1F	-3	4	6	-31*	-9
O=C(NCCOc1ccccc1)c1cccc(S(=O)(=O)NCc2ccccc2)c1	-8	0	22	-38*	-5
COc1ccc(CNC(=O)c2cccn2-c2nnc(N3CCCC3)s2)c(OC)c1	-3	-1	2	1	-4
COc1cccc2cc(-c3ccccc3)c(=O)oc12	-4	-1	-1	-31*	2
CC1CCN(C2CCN(C(=O)c3ccccc3F)CC2)CC1	-2	1	0	-82*	-1
CCCCNC(=O)CCCN1C(=O)CCn2nc(-c3cccn3C)cc21	0	0	0	-1	2
CCCc1ccc(C2Sc3ccccc3NC3=C2C(=O)c2ccccc23)cc1 (stereo not given)	-3	0	1	-4	-5
CCCCCOc1ccc(C(=O)OCC(=O)Nc2cc(C)on2)cc1	6	2	4	-3	31*
CCn1cc(CN2CCc3c([nH]c4ccccc34)C2c2cccc(OC)c2)c(C)n1 (stereo not given)	-3	0	24	-35*	-2
COc1cccc2c1-c1c(O)cccc1C2=O	2	2	7	-3	-3
SMILES	D1 potentiator	TRHR ag	D1 agonist	D1 antagonist	TRHR PAM
CCN(CC)C(=O)CSc1nc(N)c(C(=O)Nc2ccc(OC)cc2)s1	-1	0	3	-32*	6
CCN(CC)c1ccc(NC(=O)CN2CCN(S(=O)(=O)c3ccc(C(C)C)cc3)CC2)cc1	0	1	2	-6	-5
COC(c1ccccc1)(c1ccccc1)C(Oc1nccc(C)n1)C(=O)O (stereo not given)	1	0	-1	4	31*
O=C(Nc1ccc(OC(F)F)cc1)Nc1cccc(C(F)(F)F)c1	-5	4	19	-38*	-11
COc1ccc(NC(=O)CCSc2ccc(C)cc2)cc1	-2	0	2	1	8
CC(=O)N1CCN=C1SCc1cccc(F)c1	0	0	1	-3	0
CN(C)c1ccc(S(=O)(=O)N2CCCCC2)cc1NC(=O)CN1C(=O)NC(C)(c2ccccc2)C1=O (stereo not given)	0	0	3	3	6
Cc1ccc(-n2nc(C)c3c(C(=O)NCCc4ccc(S(N)(=O)=O)cc4)cc(C)nc32)cc1	-3	1	18	6	5
CCOc1cc(N2CCOCC2)c(OCC)cc1NC(=O)CCC1CCCC1	-6	0	2	-31*	-3
CCOc1ccc(C(=O)Nc2onc3c2CCCC3)cc1	-1	0	-2	-13	2
Cc1ccc(C)c(NC(=O)C(Cc2ccccc2)N2Cc3ccccc3C2=O)c1 (stereo not given)	0	0	0	-2	-2
CC1CCN(c2nc(-c3ccccc3O)nc3ccccc23)CC1	-8	0	3	11	1
CC(C)Cc1nn2c(=O)cc(COC(=O)c3ccc(NC(=O)C4CCCCC4)cc3)nc2s1	0	1	0	-4	-1
Cc1ccc2nc(N(Cc3cccnc3)C(=O)c3ccco3)sc2c1	-3	0	-1	x	4
Cn1nnnc1SCCCNCc1cc(Br)ccc1OCc1ccccc1	-1	0	39*	-25	-1
COC(=O)c1ccc(NC(=O)CC2C(=O)N(c3cccc(OC)c3)C(=O)N2Cc2ccco2)cc1 (stereo not given)	-1	0	1	0	-2
CC1(C(=O)NCc2ccc(Cl)c(Cl)c2)Oc2cccnc2NC1=O (stereo not given)	-6	6	32*	-22	6
Cc1ccc(C)c(N2CCN(C(=O)CCS(=O)(=O)c3ccc4c(c3)CC(=O)N4C)CC2)c1	3	0	5	8	-5
CCOC(=O)CSc1nc2nc(C)cc(C)n2n1	-3	0	-2	6	-1
COc1cccc(C(=O)Nc2cccc(-c3cn4c(C)csc4n3)c2)c1OC	-2	-1	-1	3	1
CN1C(=O)/C(=C/c2cccc(Cl)c2)Sc2ccc(C(=O)N3CCCC3)cc21	4	0	8	-36*	23
CN1CCN(Cc2c(O)ccc3cc(-c4ccc(Cl)cc4)c(=O)oc23)CC1	0	2	32*	-15	-2
CC(C)CN1C(=O)c2ccc(NC(=O)c3cccs3)cc2C1=O	-9	1	2	-15	38*
CCCCCCCCCCCC(=O)NC(C(=O)O)C(O)c1ccccc1 (stereo not given)	17	-1	374*	-3	-1
CCc1cc2c(cc3c(=O)n(CC(=O)NC4CCC(C)CC4)nc(CC)n32)s1 (stereo not given)	-4	-1	0	12	18
